Source: PubChem BioAssay
Shown are actives, neighbours in structure and some others; about 4.1% of the full set was active somewhere.
AMA1 RON2 block: AMA1-RON2 (P. falciparum) interaction inhibition; AID 720542; 360,000 compounds, 0.2% hits; AlphaScreen AMA1-biotinylated RON2 peptide binding; Potency, µM (highest dose often 58.2 µM), most hits filed as inhibitors; further: nearly all actives have a fitted effect of over 45% in size
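AMA1 (3D7) with his tag at 25 nM final met compounds first, then biotinylated RON2 peptide at 25 nM; detection used donor plus acceptor beads, 10 µg/mL apiece, read by AlphaScreen after 30 min at room temperature.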
AmpC detergent: AmpC beta-lactamase inhibition with detergent present; 370,000 compounds, 0.041% hits; Potency, µM (highest dose often 114 µM), most hits filed as inhibitors; AmpC hydrolysis of nitrocefin, absorbance 480 nm, 0.01% Triton; AID 485294; further: nearly all actives have a fitted effect of over 25% in size
Target sequence (P00811 whole entry, looked up): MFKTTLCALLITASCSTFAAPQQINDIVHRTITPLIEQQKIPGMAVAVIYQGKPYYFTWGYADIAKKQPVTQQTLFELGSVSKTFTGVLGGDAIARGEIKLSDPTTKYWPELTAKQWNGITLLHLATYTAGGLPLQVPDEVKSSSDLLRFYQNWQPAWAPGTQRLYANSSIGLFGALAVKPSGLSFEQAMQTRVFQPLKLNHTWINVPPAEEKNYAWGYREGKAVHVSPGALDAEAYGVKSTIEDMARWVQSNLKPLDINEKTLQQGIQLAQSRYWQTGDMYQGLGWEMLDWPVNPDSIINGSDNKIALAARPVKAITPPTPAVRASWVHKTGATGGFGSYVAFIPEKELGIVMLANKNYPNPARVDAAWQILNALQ
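AmpC (5.3 nM in the dispensed reagent) in 20 mM phosphate pH 7.0 with 0.01% (detergent screen) or 0.0001% Triton X-100 was preincubated with compounds for 15 min at room temperature. Nitrocefin was then added from an 800 uM solution, and hydrolysis was followed at 480 nm.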
FMDV inh: antivirals against foot and mouth disease virus. Potency, µM (doses to about 57.9 µM), hits mostly inhibitors. 410,000 compounds, 1.2% hits. FMDV antiviral cell-based qHTS; calls by dose curve; tested in HEK293T cells; further: read-out not given here; nearly all actives have a fitted effect of over 45% in size
Sm TGR block: S. mansoni TGR enzyme inhibition. Potency, µM (highest dose often 114 µM), hits mostly inhibitors. 360,000 compounds, 3% hits. AID 485364. Q962Y6. purified TGR, DTNB reduction, TNB absorbance 405 nm; further: nearly all actives have a fitted effect of over 60% in size
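Kinetic colorimetric format: TGR-catalysed, NADPH-driven DTNB reduction monitored via TNB absorbance. Enzyme dispensed at 20 nM; compound exposure 15 min at room temperature before reaction start.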
AmpC no deterg: blocks E. coli AmpC beta-lactamase in detergent-free assay | 330,000 compounds, 0.52% hits | Potency, µM (titrated, usually from 57.1 µM), hits mostly inhibitors | AID 485341 | P00811 | AmpC nitrocefin hydrolysis, absorbance 480 nm, 0.0001% Triton; further: nearly all actives have a fitted effect of over 20% in size
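20 mM phosphate pH 7.0 + 0.01% (detergent screen) or 0.0001% Triton X-100; 5.3 nM AmpC reagent; cpd preinc 15 min RT; nitrocefin (800 uM stock) to start; A480 q20 s × 4 min; Activity was normalised to no-enzyme and no-compound control wells.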
Of the large screens only hits and unclear results are named; the others gave an inactive call. Unless noted, the call rests on the fitted dose curve; in most records, active means well fitted curve in the direction sought with a large enough effect; inconclusive means small, poorly fitted or top-dose-only effect, or another doubt; inactive means no such curve, though single readings can be large; an effect the other way counts as inactive or inconclusive.

Cc1ccc(-c2nnn(CC(=O)N(c3ccccc3)C(C(=O)NC3CCCC3)c3ccncc3)n2)o1 (centres undefined)	none
Cc1ccc(C2=NN(C(=O)CCl)C(c3ccco3)C2)o1 (centres undefined)	FMDV inh inconclusive, Sm TGR block 7.1µM
C[C@]12C=CC(=O)C=C1CCC1C2C(=O)C[C@]2(C)C1CC[C@]2(O)C(=O)CO (some centres undefined)	none (no result: AMA1 RON2 block, AmpC detergent, Sm TGR block, AmpC no deterg)
O=C(CCN1CCCC1Cc1ccccc1)c1ccc2c(c1)OCCO2 (centres undefined)	Sm TGR block 0.32µM (no result: AmpC no deterg)
Nc1nc(CN2CCN(c3ccccc3F)CC2)nc(Nc2ccc3c(c2)OCCO3)n1	AMA1 RON2 block inconclusive, FMDV inh 22µM
Oc1ccc(Nc2nc(-c3ccccc3)nc3ccccc23)cc1	FMDV inh inconclusive, AmpC no deterg 18µM
COCCn1c(CCC(=O)O)ccc1-c1cccs1	Sm TGR block 14µM
Cc1nc2ccc(NC(=O)c3ccc(S(=O)(=O)N(C)c4ccccc4)cc3)cc2s1	AmpC detergent inconclusive, FMDV inh 22µM
COC(=O)c1cc(CNC(=O)c2cccc(F)c2)cc(NC(=O)c2ccccc2OC)c1	none (no result: AMA1 RON2 block, AmpC detergent, Sm TGR block, AmpC no deterg)
COc1ccc(-c2[nH]ncc2-c2ccc(Cl)cc2)c(O)c1	FMDV inh inconclusive (no result: AmpC no deterg)
CCCC[C@]12Cc3cc(C#N)ccc3C(O1)c1c(cc(C)n(-c3ccccc3)c1=O)O2	AmpC detergent inconclusive, AmpC no deterg inconclusive (no result: AMA1 RON2 block, FMDV inh)
O=c1c2ccccc2nc(-c2ccco2)n1Cc1ccccc1	Sm TGR block 50µM (no result: AmpC no deterg)
Cc1cc(Cl)c(S(=O)(=O)N2CCCCCC2)cc1OCC(=O)NC1CCCCC1	none
COc1cccc(CN(C)C(=O)CNC(=O)c2sc3ccccc3c2Cl)c1OC	FMDV inh 40µM
CCSc1nc2ccccc2n1C(=O)/C=C/c1ccc(OC)c(OC)c1	FMDV inh 20µM
CC1CCCC(NC(=O)NC(=O)CCl)C1C (centres undefined)	FMDV inh 20µM, Sm TGR block 2.8µM
Cc1ccccc1NC(=O)c1ccc(F)c(S(=O)(=O)N2CCN(c3ccccn3)CC2)c1	AmpC detergent inconclusive, FMDV inh 22µM
c1ccc(Cn2c(SCc3nc4ccccc4s3)nnc2-c2ccco2)cc1	AMA1 RON2 block inconclusive, FMDV inh inconclusive, Sm TGR block 13µM
O=C(Nc1ccc(Br)cc1)c1ccc(F)c(S(=O)(=O)N2CCN(c3ccccn3)CC2)c1	FMDV inh inconclusive
Cc1ccccc1OCC(=O)Nc1nnc(S(=O)(=O)N(C)c2ccccc2)s1	none (no result: AMA1 RON2 block, AmpC no deterg)
CCC(C)(C)n1nnnc1C(c1ccc(O)cc1)N1CCc2ccccc2C1 (centres undefined)	Sm TGR block inconclusive
O=C1c2ccccc2C(=O)N1CCc1nc2ccccc2c(=O)n1Cc1ccco1	FMDV inh 28µM, Sm TGR block 35µM
N=C(N)SCc1ccc(Cl)cc1Cl	FMDV inh inconclusive
COc1ccc(C2(CNC(=O)/C=C/c3ccco3)CCCC2)cc1OC	Sm TGR block 3.5µM
CCn1c(O)c(N=NC(=O)CNC(=O)/C=C/c2ccco2)c2ccccc21	Sm TGR block 35µM (no result: FMDV inh)
O=C(On1c(-c2ccccc2)nc2ccccc2c1=O)c1ccco1	Sm TGR block 6.3µM (no result: FMDV inh, AmpC no deterg)
Cc1ccc(-n2c([O-])nc(-[n+]3ccccc3)c2C=O)cc1	Sm TGR block 40µM (no result: FMDV inh)
Cc1cccc(NS(=O)(=O)c2cccc(C(=O)N3CCN(c4ccccn4)CC3)c2)c1	none
O=C(/C=C/c1ccccc1)N1CCC[C@H]1CO	none
CC1CCCCC1NC(=O)NC(=O)CCl (centres undefined)	FMDV inh inconclusive, Sm TGR block 14µM
CCCCn1c(=O)[nH]c(=O)c2c1nc(-c1ccc(-c3ccccc3Br)o1)n2CCOC	Sm TGR block inconclusive
CC(=O)n1nc(-c2ccco2)nc1SCc1ccccc1	Sm TGR block 32µM
Cc1ccccc1NC1c2ccccc2C(=O)N1Cc1ccco1 (centres undefined)	Sm TGR block 20µM
O=S(=O)(c1ccccc1)N1N=C(c2ccc(Cl)cc2)CC1c1ccco1 (centres undefined)	AmpC detergent inconclusive, Sm TGR block 40µM
CCOC(=O)c1c(NC(=O)CSc2cn(CCNC(=O)c3c(F)cccc3F)c3ccccc23)sc2c1CCCC2	none (no result: AMA1 RON2 block, AmpC no deterg)
Cc1oc(-c2cccc(Cl)c2)nc1CN1CCC(C(=O)NC2CC2)CC1	none
N/C(=N\S(=O)(=O)c1ccccc1)c1ccc([N+](=O)[O-])cc1	Sm TGR block 13µM
Cc1cccc(-c2nc(Cn3c(SCc4cc(C)ccc4C)nc4ccncc43)c(C)o2)c1	FMDV inh inconclusive, Sm TGR block 79µM (no result: AMA1 RON2 block, AmpC no deterg)
Cc1cc(Cl)c(S(=O)(=O)N2CCN(c3ccccn3)CC2)cc1OCC(=O)NC1CCCCC1	FMDV inh 22µM
O=c1c2c(-c3ccc(Cl)cc3)ccnc2[nH]n1-c1ccccc1	none (no result: AMA1 RON2 block, AmpC no deterg)
CCOC(=O)[C@H]1[C@H]2COc3ccc(C)cc3[C@@H]2N2C(=O)CN(Cc3ccco3)C(=O)[C@@]12C	Sm TGR block 14µM
CS(=O)(=O)N1CCC2(CCCN(C(=O)Nc3ccccc3)C2)CC1	none (no result: AMA1 RON2 block, AmpC detergent, Sm TGR block, AmpC no deterg)
CCOc1ccc(NC(=O)c2c(C)nn(-c3ccc(F)cc3)c2-n2cccc2)cc1	none (no result: AMA1 RON2 block, AmpC no deterg)
CCCS(=O)(=O)c1nc(S(=O)(=O)c2ccc(C)cc2)c(N(C)Cc2ccccc2)s1	none (no result: AMA1 RON2 block, AmpC no deterg)
O=C(Nc1ccc2oc(-c3cccnc3)nc2c1)c1ccc(-c2cccc(Cl)c2)o1	FMDV inh inconclusive, Sm TGR block 35µM (no result: AMA1 RON2 block, AmpC no deterg)
CC1CN(CN2C(=O)c3ccccc3C2=O)CC(C)O1 (centres undefined)	AmpC no deterg 5.6µM
Cc1ccc(-c2ccc(/C=C3/NC(=O)NC3=O)o2)cc1[N+](=O)[O-]	AmpC detergent inconclusive
CC(C)c1ccccc1Oc1c(C(F)(F)F)oc2c(CN3CCN(C)CC3)c(O)ccc2c1=O	none (no result: AMA1 RON2 block, AmpC no deterg)
O=[N+]([O-])c1ccc(COc2ccc(-c3[nH]ncc3-c3ccc(Cl)cc3)c(O)c2)cc1	FMDV inh 32µM
CCOC(=O)c1cccc(NC2c3ccccc3C(=O)N2Cc2ccco2)c1 (centres undefined)	AmpC detergent inconclusive, FMDV inh 13µM, Sm TGR block inconclusive, AmpC no deterg 0.89µM
CCCCSc1nc2sc3c(c2c(=O)n1-c1ccccc1C)CC(C)(C)OC3	none (no result: AMA1 RON2 block, AmpC no deterg)
O=C(CSc1ccc2nc(-c3ccccc3)cn2n1)Nc1ccccc1	none (no result: AMA1 RON2 block, AmpC no deterg)
CC1CN(S(=O)(=O)c2ccc(C(=O)Nc3ccc(S(=O)(=O)Nc4nccs4)cc3)cc2)CC(C)O1 (centres undefined)	none
O=C(c1ccc(Cl)c(S(=O)(=O)N2CCCCCC2)c1)N1CCN(c2ccccn2)CC1	FMDV inh 28µM
Cc1ccc(-c2ccccc2)n1-c1cccc(C(=O)O)c1	Sm TGR block 20µM
COc1ccc(C(=O)Nc2ccc(S(=O)(=O)N(C)c3ccccc3)cc2)cc1	FMDV inh inconclusive (no result: AmpC detergent, Sm TGR block, AmpC no deterg)
